# Laboratory results reported in PubChem BioAssay AID1347056 (Sanford-Burnham Center for Chemical Genomics, 2019).
# In all, about 360,000 compounds went through this assay and about 3,600 (1%) were called active. Many of the other results were omitted from the sample, so actives are more common in it than they were. Unmarked numbers belong to inactive results.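 How the source made its calls: active means compounds whose plate-normalised and pattern-corrected inhibition of the luciferase reporter signal at the single screening dose is 50% or more; inactive means the rest.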
# Assay: inhibitors of TROY-driven NF-kB signaling, primary screen, Q293 LMP1-TROYcd cells, NF-kB luciferase, uHTS (AID 1347056)
# Conditions: Q293 LMP1-TROYcd NF-kB luciferase reporter, 4 h; at 10 µM; active compounds read high
row,SMILES,inhibition
1,CCOC(=O)C1(S(=O)(=O)c2ccc(Cl)cc2)CCN(Cc2ccccc2)CC1,-14.2%
2,Cc1ccc(C(O)c2ncc(-c3ccccc3F)[nH]2)cc1F (stereo not given),-21.9%
3,Cc1onc(-c2ccc(Cl)cc2)c1-c1ccnn1S(=O)(=O)c1ccc(Cl)cc1,-10.7%
4,CN(CC(=O)NCc1ccncc1)S(=O)(=O)c1ccc(Br)cc1,0.22%
5,C=CC[n+]1c(-c2ccc(C)cc2)csc1NNC(=O)Nc1ccccc1,25.5%
6,O=C(Nc1ccccc1F)c1ccc(Cn2cc(Br)cn2)cc1,-34.2%
7,O=C(C1CCC1)N1CCN(S(=O)(=O)c2ccc([N+](=O)[O-])cc2)CC1,-10.9%
8,Cc1ccc(-c2cc(N)on2)cc1,-41.2%
9,c1ccc2c(C[n+]3csc4ccccc43)cccc2c1,13.4%
10,Fc1ccc2nc(-c3ccccc3)nc(SCc3nnc(-c4ccccc4)o3)c2c1,-9.52%
11,Cc1noc(C)c1COC(=O)COc1ccc(-c2ccccc2)cc1,4.68%
12,Cc1cccc(NC(=O)c2nc(S(=O)(=O)Cc3ccccc3)ncc2Cl)c1,77.9% (active)
13,CCNC(=S)N(CCN(CC)CC)Cc1cc2cc3c(cc2[nH]c1=O)OCO3,7.05%
14,CCOc1cccc(/C=C/c2ccc3ccccc3n2)c1OC(C)=O,33.9%
15,O=C1NC(c2ccncc2)Nc2sc3c(c21)CCCC3 (stereo not given),-12.2%
16,O=C(NCCN1CCOCC1)c1ccc(/C=C2\Sc3ccccc3N(Cc3ccc(F)cc3)C2=O)cc1,51% (active)
17,O=C(CNC(=O)OCc1ccccc1)Oc1cc2oc(=O)cc(-c3ccccc3)c2cc1Cl,50.4% (active)
18,CCOC(=O)c1c(C)oc2cc(Br)c(OCC(N)=O)cc12,8.9%
19,Cc1noc(C)c1COc1cccc(C(=O)Nc2cccnc2)c1,11.8%
20,c1ccc(COc2nsnc2N2CCOCC2)cc1,11%
21,O=C(CN1C(=O)/C(=C\c2ccccc2F)SC1=S)Nc1nc2ccccc2s1,68.3% (active)
22,COc1ccc(CCC(=O)OCC(=O)Nc2ccc(C)c(S(=O)(=O)N(C)C)c2)cc1,12.9%
23,O=C(CN(Cc1ccccc1)C(=O)CCC(=O)Nc1ccccn1)NCCc1ccccc1,-13.3%

row,SMILES,inhibition
1,Cc1cccnc1C(NC(=O)C1CCN(Cc2ccc(Cl)c(Cl)c2)CC1)c1ccc(Cl)cc1 (stereo not given),4.08%
2,CC(NC(=O)COC(=O)c1ccc(Cl)cc1O)c1ccc(F)cc1 (stereo not given),4.75%
3,O=C(Nc1ccc2ccccc2c1)Nc1ccc2snnc2c1,69.7% (active)
4,COC(=O)[C@@]1(Sc2ccc(C)cc2)CC(=O)N(c2cccc(SC)c2)[C@@H]1c1ccccc1,-0.08%
5,Cc1cc(C)c(NC(=O)CN2CCOCCOCCOCCOCC2)c(C)c1,3.84%
6,C=CCC[C@@H](Cc1ccc(F)cc1)C(=O)O[C@H](CNC(=O)[C@H](CC=C)CC(=O)N(CCO)Cc1ccccc1)c1ccccc1,46.6%
7,Cc1cccc(N2CCN(S(=O)(=O)c3ccc(-c4cc(C)no4)s3)CC2C)c1 (stereo not given),-15%
8,CCC(C)(C)NC(=O)CN(Cc1cccs1)C(=O)CNS(=O)(=O)c1ccc(F)cc1,-7.55%
9,COc1ccc(C(C#N)=C2C=CC(=NO)c3ccccc32)cc1,69.6% (active)
10,CCCCCc1nnc(NC(=O)c2ccc(=O)n(C)n2)s1,-18.4%
11,CC(C)(C)C(=O)Nc1ccc(C(=O)N/N=C/c2ccccc2OC(=O)c2ccc(Cl)cc2Cl)cc1,-17%
12,COc1ccc(-n2ncc3c(N4CCCc5ccccc54)ncnc32)cc1,62.1% (active)
13,CCCCC(=O)Nc1ccc2c(c1)C(=O)NC2=O,10.3%
14,CC12CCC(=O)C=C1CCC1C2C(O)CC2(C)C1CCC2(O)C(O)CO (stereo not given),1.9%
15,Cc1noc(C)c1C(=O)NCC1COc2ccccc2O1 (stereo not given),7.74%
16,Cc1cccc(-n2c(=O)c3c(C)c(C)sc3n(CC(N)=O)c2=O)c1,2.94%
17,Clc1nc(NC2CCCC2)nc(N2CCOCC2)n1,9.54%
18,CC(=NC1CCN(Cc2ccccc2)CC1)c1c(O)[nH]c(=O)[nH]c1=O,26.3%
19,C=CCC(NCc1ccco1)c1ccc(OC)cc1 (stereo not given),14.2%
20,Cc1cccc(C(=O)OC(C)CN2CCCC2)c1 (stereo not given),17.2%
21,O=C(Cc1ccccc1F)NC1CCSc2ccccc21 (stereo not given),6.21%
22,O=C1c2ccccc2S(=O)(=O)c2cc(N3CCN(c4ccccn4)CC3)ccc21,69.7% (active)
23,COc1ccc(N(CC(=O)NCc2ccc(F)cc2)C(=O)CCC(=O)Nc2nccs2)cc1,-6.88%

row,SMILES,inhibition
1,NC(=O)[C@H]1CC2(CC(c3cccc(NC(=O)[C@H]4CCC(=O)N4)c3)=NO2)CN1C(=O)c1ccccc1C(=O)c1ccccc1 (stereo not given in full),-0.31%
2,COc1ccccc1-n1nnnc1S(=O)(=O)Cc1ccc(Cl)cc1,68.3% (active)
3,O=C(Cn1cnc2ccccc2c1=O)Nc1cccc(S(=O)(=O)N2CCCCC2)c1,6.2%
4,Cc1nn(C(C)(C)C)c(OC(=O)CC(C)C)c1S(=O)(=O)c1ccccc1,12.4%
5,COc1ccc(C2=NO[C@@H]3C(=O)N(Cc4ccccc4)C(=O)[C@H]23)cc1OC,-14.4%
6,COc1ccc(-n2nnnc2SCC(=O)NCc2cccs2)cc1,-11.6%
7,CC1CCCN(C(=O)CN2C(=O)c3ccccc3S2(=O)=O)C1 (stereo not given),58.2% (active)
8,COc1ccc(-c2oc(/N=C/N3CCCC3)c(C#N)c2-c2ccc(OC)cc2)cc1,-5.76%
9,CCOC(=O)N1CCN(C(=O)c2ccc3c(=O)n(CCc4ccc(OC)c(OC)c4)c(=O)[nH]c3c2)CC1,1.87%
10,O=c1cc(O)c(-c2cccc(C(F)(F)F)c2)c(Cl)[nH]1,-14.8%
11,O=C(Nc1ccc2c(c1)OCCO2)C1CCCC1,81.7% (active)
12,Cc1ccccc1N1CCN(Cc2nc(Cc3ccccc3F)no2)CC1,-8.4%
13,CC(=O)Nc1c2c(nn1-c1cccc(C)c1)CSC2,-5.25%
14,OC[C@@H]1CN(Cc2ccncc2)C[C@H](n2cnc3c(N4CCN(c5ccccc5)CC4)ncnc32)O1,37.7%
15,CCOc1cc(/C=C(/C#N)c2ccc(Cl)cc2)cc(Cl)c1OCC(=O)O,70.8% (active)
16,CN(Cc1cn(Cc2ccc(C(F)(F)F)cc2)nn1)C1CN(Cc2cn(Cc3ccc(C(F)(F)F)cc3)nn2)S(=O)(=O)C1 (stereo not given),14.4%
17,O=C(COc1ccc(Br)cc1F)NCC1(N2CCCCC2)CCCCC1,-6.39%
18,O=C(O)c1cc(S(=O)(=O)N2CCCCCC2)c(Cl)cc1Cl,0.33%
19,COc1ccc(-c2nc(-c3ccccc3)no2)c(OC)c1,72.5% (active)
20,C=CCN(c1ccccc1C(=O)NCC(=O)OCC)S(=O)(=O)c1ccc(C)cc1,1.62%
21,O=C(NCC(=O)N1CCN(c2ccccc2O)CC1)c1ccc2ccccc2c1,71.8% (active)
22,NS(=O)(=O)c1cccc(NC(=O)COC(=O)c2cc([N+](=O)[O-])ccc2N2CCCC2)c1,-3.22%
23,Cc1ccsc1C(=O)OCC(=O)NCCc1ccccc1,-56.3%

row,SMILES,inhibition
1,Cc1ccc(CSc2nc3[nH]ncc3c(=O)[nH]2)cc1,-16.1%
2,CC(=O)Nc1ccc(NC(=O)C(C)OC(=O)c2ccccc2C(=O)c2ccc(Cl)c([N+](=O)[O-])c2)cc1 (stereo not given),51% (active)
3,CC(C)CCC(C)NC(=O)c1ccc2nccnc2c1 (stereo not given),-39.8%
4,Cc1ncc(CO)c(/C=N/NC(=O)c2cccc(S(=O)(=O)N3CCCC3)c2)c1O,32.4%
5,CC1(C)N=C(N)NC(Nc2ccc(Cl)cc2)=N1,-5.09%
6,COc1cccc(NC(=O)COC(=O)c2ccc3ccccc3n2)c1,-23.3%
7,COc1ccccc1CNc1nc(Nc2ccccc2Cl)c2sccc2n1,42.1%
8,COc1cc2c(C(=O)O)c(C)n(C)c2c2ccccc12,6.89%
9,CN(CCO)c1ccc(/C=N/Nc2nncc3ccccc23)cc1,-22.8%
10,Clc1ccccc1Nc1nc(NCc2cccs2)nc2ccsc12,6.87%
11,N/C(=N\OC(=O)CCC1CCCCC1)c1ccccn1,-40.4%
12,N#Cc1ccc(C(=O)Nc2nc(-c3cccs3)c(C(=O)C(F)(F)F)s2)cc1,53.3% (active)
13,CCC(C)NC(=O)CN(C1CCCCC1)S(C)(=O)=O (stereo not given),-2.32%
14,CCOC12CC(C)(C)CC(C)(CC3=C1C(=O)CC(C)(C)C3)C2 (stereo not given),8.44%
15,CC(=O)Nc1cncc(-c2ccccc2CO)n1,-15.3%
16,CC(NC(=O)COC(=O)c1ccc2ccccc2n1)c1ccccc1 (stereo not given),-0.28%
17,Cc1cccc(CNS(=O)(=O)c2ccc(-c3cnc(C4CC4)o3)cc2)c1,15.4%
18,O=C(C1CCCN(S(=O)(=O)c2ccccc2)C1)N1CCN(c2ccc(F)cc2)CC1 (stereo not given),3.28%
19,c1ccc(CSc2ncnc3c2sc2nc(N4CCOCC4)c4c(c23)CCCC4)cc1,60.3% (active)
20,COC(=O)CNc1nc(Cl)nc(N2CCC(C)CC2)n1,6.46%
21,O=C(O)c1ccc(Cn2cnc3c(=S)nc[nH]c32)cc1,12.2%
